Shown is part of a subset that was picked to be rich in hits.
Pf Dd2 inh: blocks in vitro growth of P. falciparum Dd2; P. falciparum Dd2 growth, SYBR Green, 72 h; AID 1347417; 4.3% of 120,000 active; Potency, µM (titrated, usually from 28.9 µM), without a hit: at the top dose activity, negative = inhibition, hits mostly inhibitors; active means well fitted inhibition curve with a large enough effect;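 further: plate controls were DMSO vehicle for no effect and reference drug for full effect; nearly all actives have a fitted effect of over 65% in size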
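Readout: SYBR Green fluorescence, 485 nm excitation, 535 nm emission, after ~16 h lysis at 37C. Before that, Dd2-infected red cells (2.5% hematocrit) grew 72 h with compound, 29 uM top final concentration.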
* hit, by the source's call; i = inactive; [ ] = remark or other dose. Potency means the concentration at half of the fitted maximal effect.

SMILES | Pf Dd2 inh
O=C1NC2(CN(Cc3cncs3)C2)Oc2ccccc21 | -3%[44.1 µM]
Cc1cccc(NC(=O)N2CCCC(Cn3cnc4cccnc43)C2)c1 (stereo not given) | -17%
CCNC(=O)C1CCN(c2nnc(C)c3c(C)n(-c4ccc(OC)cc4)nc23)CC1 | 8.9µM*
CCOC(=O)c1cnc2ccc(OC)cc2c1NCCc1ccccc1 | 4µM*
CC(=O)Nc1ccc(C(=O)N2CCC3(CC2)CN(C(=O)NC(C)C)Cc2ccccc2O3)cc1 | 13%
CCOc1ccc(/C=C/C(=O)Nc2sc3c(c2C(=O)OC)CCC3)cc1 | 16%
COC(=O)COCC(=O)NC[C@@H]1C=C(C)[C@H](CC(=O)NCc2ccc(F)cc2)C[C@H]1C(C)C | -14%
CC(=O)c1ccc(NC(=O)Cn2cccc2-c2nc(-c3ccc4c(c3)OCO4)no2)cc1 | 6%
Cc1ccc(Cl)cc1-n1ncc2c(N3CCCCCC3)ncnc21 | 17%
Cc1ccc(N2C(=O)c3n[nH]c(C)c3C2c2ccc(Cl)cc2)cc1 (stereo not given) | -18%
CCOc1ccc(NC(=O)Cn2c(N3CCN(c4ccccc4)CC3)nc(C)cc2=O)cc1 | i
Cc1ccc(OC2(C(=O)N3CCCC3c3nccs3)CCNCC2)cc1 (stereo not given) | i
COc1ccc(-c2csc(=Nc3ccccc3)n2CCO)cc1F | i
Cc1ccc(-c2nc(C(=O)NCc3cccc(C)c3)no2)cc1 | 54%
O=C(Cc1ccc(F)cc1)N1CCC2(CC1)CC(N(Cc1ccccc1)C1CC1)CCO2 (stereo not given) | 5.6µM*
CCc1nc2cc(N3CCC(C(=O)O)CC3)cnc2nc1CC | i
Fc1ccc(C2Cn3nnc(-c4nc(-c5ccc(F)c(F)c5)no4)c3CO2)cc1 (stereo not given) | -12%
CC1(C(=O)NCc2ccsc2)CCOCC1 | 15%[44.1 µM]
Cc1cnc(CC2CCCNC2)n1C(C)C (stereo not given) | 10%
COc1ccc2c(c1)c(=O)c(C(=O)c1ccc(C)cc1)cn2Cc1ccccc1F | 13µM*
COC[C@H]1CCCN1Cc1nc(C2(O)CCN(CC(C)C)CC2)cs1 | i
c1cc(-c2nc(-c3ccc(OC4CNC4)cc3)no2)ccn1 | 4µM*
Cn1nc(C2CCN(C(=O)c3cc(F)ccc3F)CC2)c2c1CCOC2 | i[5.79 µM]
Cc1cnc(C2CC2)n1C1CCCNC1 (stereo not given) | -7%
O=C(NCc1ccc(F)cc1)c1nc(-c2cccc(C(F)(F)F)c2)c2cnccn12 | 2.5µM*
SMILES | Pf Dd2 inh
Cc1nc(C)n(CCNC(=O)c2cnc(-c3cccnc3)nc2)n1 | 20%
COc1cccc(Nc2ncc(-c3c(C)noc3C)c3c2OCC3)c1 | 5%[44.1 µM]
O=C(NCCc1ccccn1)c1ccc(OC2CCNCC2)nc1 | -8%
O=C(Cn1nc2c(cc1=O)CCCCC2)NCCN1CCOCC1 | 1%
CCN1c2cc(C(=O)Nc3cc(OC)ccc3OC)ccc2C(=O)N2CCCCCC21 (stereo not given) | -7%
CC(=O)NC1CC2(CCN(C(=O)c3c(C)noc3C)CC2)c2ccccc21 (stereo not given) | 23%
COc1ccccc1-c1ccnc(N[C@H]2CO[C@H]3[C@@H]2OC[C@@H]3NC(=O)NC2CCCCC2)n1 | -15%
COc1ccc(-c2nc(CSCC(=O)N3CCN(c4ccccc4F)CC3)c(C)o2)cc1 | 6.3µM*
O=C(NCC(c1ccc2c(c1)OCO2)N1CCN(c2ccc(F)cc2)CC1)c1cccc([N+](=O)[O-])c1 (stereo not given) | -16%
COc1ccc(CNC(=O)C[C@@H]2c3nc(NC(=O)c4c(F)cccc4F)sc3C[C@@H]3[C@](C)(CO)[C@H](O)CC[C@]32C)cc1 | 7.9µM*
CCOc1ccccc1CNC(=O)CC1CCOCC1 | 53%
Cc1ccc(C(=O)NCC2Cn3cccc3C(=O)N2C)cn1 (stereo not given) | -1%
O=C(NCc1ccccc1Cl)c1cc2c(s1)-c1ccccc1SC2 | -1%
C=CCOC(=O)C1=C(C)N(Cc2ccc(F)c(F)c2)C(=O)CC1c1ccccc1Cl (stereo not given) | i
CCCCN1C(=O)c2[nH]nc(-c3ccccc3O)c2C1c1ccc(C(C)(C)C)cc1 (stereo not given) | 2.8µM*
O=C(CC1CCCC1)N1CCC(N2CC(OCC3CC3)C23CCOCC3)CC1 (stereo not given) | i
Cc1cccc(C(=O)NCC2CCCCC(=O)N2)c1 (stereo not given) | 15%

Screening results: PubChem, National Center for Advancing Translational Sciences (NCATS)
